# Target: RBM28
# Assay: pooled miR-30 sensor sort-seq; sequence = guide strand
# Settings: shRNA
# Note: reference of the scale not given here.
row,Sequence,sensor-assay potency score (higher = more potent)
1,TTGCACAGCTTTATCCTCTTGC,0.184
2,TTCTTCACCTTCGTCGTCTGAA,-0.116
3,TCCACTAGTAGCACTCAGCAGC,-1.24

# Target: RBM38
# Assay: as above
# Settings: shRNA
row,Sequence,sensor-assay potency score (higher = more potent)
1,TTCGGGTCTTTGCAAGCCCTCT,-1.39
2,TACTGGTCATAGGTGGCCGGTG,-1.24
3,TGGTACTGCACGAAAGTGGTGC,-0.732
4,AAGATCTTGGTGAACGTGGTGT,0.0778
5,TAGCTGTAGCCCACGAAGCTGG,-1.08
6,TTGGTGAACGTGGTGTCCTTCT,-0.339
7,TCGAAGTACTTCCTGAGCGAGG,-1.24
8,TTAACTTCTTGCTTTCAGGTTT,0.295
9,TATGGGTACTGGTCATAGGTGG,-0.624
10,ACGAAGATCTTGGTGAACGTGG,-1.06
11,AAACAGTCCATTAACTTCTTGC,0.128
12,TAAACAGTCCATTAACTTCTTG,-0.519

# Target: RBM45
# Assay: as above
# Settings: shRNA
row,Sequence,sensor-assay potency score (higher = more potent)
1,TTTATTTTTAGGTTCAGCCAAG,-0.905
2,TGGAAGTACAACATCTGTCTGG,-0.0344
3,TATATCTTCTAATACGTCTAAA,-0.714
4,TTGAATAAGGATCTCGTTGAAC,-0.518
5,TATTACTATAATAATCTTGTTC,-0.451
6,TTCATCTTCAACATCTCGGTGA,0.811
7,TTCTTCATCTTCAACATCTCGG,0.279
8,TACTATAATAATCTTGTTCAGA,-0.469
9,TTTGAGGCAACTGTGATCCAGA,-0.334
10,TAAAATACTGAACCACTCCATG,-0.914
11,TAAATTGTTGCTGACTTGGGTT,0.143

# Target: RBMX
# Assay: as above
# Settings: shRNA
row,Sequence,sensor-assay potency score (higher = more potent)
1,TAGTATCACGAGAACTTGGGTA,-0.18
2,TATCCGTCACGTGAGCTGCTGT,-0.783
3,TCGACTTCCACCATATCCGTCA,-0.253
4,TACCACTTTCAAATGATGGTTT,-0.141
5,TTTCTTGTCTGCCAACCCGATC,-1.65
6,ATATCCACCGTCATCCATGTGT,-0.304
7,TATCTCTTCCACGTGATACAGG,-1.23
8,TATCGCTATATCCTCTTGATGG,-1
9,TCCACTGCTACTGCGAACTGGT,-0.729
10,TCTATCGCTATATCCTCTTGAT,-0.479
11,TCTCTATCGCTATATCCTCTTG,-1.36
12,TACAGGAGCTCTTCCTCCCATT,-1.19

# Source: the OligoGym collection
